# Measurements: PubChem BioAssay AID485346 (Sanford-Burnham Center for Chemical Genomics, 2010)
# The whole screen tested about 330,000 compounds, of which about 10,000 (3%) were called active.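 How the source made its calls: active means inhibition of at least 50% at 8 µM in the primary screen; inactive means the rest.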 The sample as a whole holds a higher share of actives than the screen did.
# Biological target: Protein Mdm4 (Homo sapiens) + E3 ubiquitin-protein ligase Mdm2 (Homo sapiens) (UniProt O15151+Q00987)
# Experiment: disruptors of Mdm2/MdmX RING complex – cell-based, luminescence, split luciferase, SaOS-2, uHTS, primary screen (AID 485346)
# Details: SaOS-2 split-luciferase Mdm2/MdmX complementation, at 8 µM, stronger effect = higher value
# Protein Mdm4 (Homo sapiens) + E3 ubiquitin-protein ligase Mdm2 (Homo sapiens), sequence (O15151 whole entry, looked up): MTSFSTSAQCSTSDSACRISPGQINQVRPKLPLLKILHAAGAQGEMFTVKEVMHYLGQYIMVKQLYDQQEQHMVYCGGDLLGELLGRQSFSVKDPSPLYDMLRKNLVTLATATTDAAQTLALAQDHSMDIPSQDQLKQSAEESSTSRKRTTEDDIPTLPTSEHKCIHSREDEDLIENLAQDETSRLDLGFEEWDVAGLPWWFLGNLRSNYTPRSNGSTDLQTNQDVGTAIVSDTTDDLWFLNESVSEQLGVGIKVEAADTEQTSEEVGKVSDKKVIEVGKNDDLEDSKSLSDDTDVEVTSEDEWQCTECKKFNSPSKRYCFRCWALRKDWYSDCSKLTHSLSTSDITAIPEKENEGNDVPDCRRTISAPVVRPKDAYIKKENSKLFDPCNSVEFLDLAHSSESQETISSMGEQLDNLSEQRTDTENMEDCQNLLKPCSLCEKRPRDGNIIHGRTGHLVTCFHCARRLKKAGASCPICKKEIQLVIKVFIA
# Protein Mdm4 (Homo sapiens) + E3 ubiquitin-protein ligase Mdm2 (Homo sapiens), sequence (Q00987 whole entry, looked up): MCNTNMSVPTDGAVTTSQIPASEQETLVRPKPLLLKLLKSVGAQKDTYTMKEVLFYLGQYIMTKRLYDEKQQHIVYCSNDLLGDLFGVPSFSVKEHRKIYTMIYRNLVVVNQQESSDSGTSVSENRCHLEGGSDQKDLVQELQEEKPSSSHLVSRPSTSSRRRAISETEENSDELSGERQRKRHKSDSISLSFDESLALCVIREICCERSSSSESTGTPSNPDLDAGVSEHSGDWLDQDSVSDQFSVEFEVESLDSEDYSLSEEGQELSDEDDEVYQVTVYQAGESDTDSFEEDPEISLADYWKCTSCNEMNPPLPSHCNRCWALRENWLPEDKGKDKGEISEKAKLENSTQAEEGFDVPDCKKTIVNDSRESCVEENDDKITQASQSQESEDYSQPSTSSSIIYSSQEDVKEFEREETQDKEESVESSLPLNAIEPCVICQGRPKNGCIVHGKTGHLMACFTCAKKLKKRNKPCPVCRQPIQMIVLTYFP
row,Structure (SMILES),inhibition
1,O=C1N/C(=C/c2cccn2-c2ccccc2)C(=O)N1c1cccc(Cl)c1,53.8% (active)
2,CC(OC(=O)CCCOc1ccccc1)C(=O)Nc1ccc(Cl)cn1 (stereo not given),17.5% (inactive)
3,COc1cc(NS(=O)(=O)c2ccc(NC(=S)NC(=O)c3ccccc3)cc2)nc(OC)n1,13.4% (inactive)
4,COc1ccc(C2C(C#N)=C(/N=C/N3CCOCC3)OC3=C2C(=O)CC(C)(C)C3)cc1OC (stereo not given),-7.65% (inactive)
5,N=c1n(CCc2ccccc2)c2ccccc2n1Cc1ccccc1F,64.2% (active)
6,CC(=O)Nc1ccc(S(=O)(=O)Nc2cc(C)cn(Cc3ccc(C)cc3)c2=O)cc1,17.7% (inactive)
7,C=CCSc1nnc(NC(=O)c2ccc(NC(C)=O)cc2)s1,-18.8% (inactive)
8,CC1(C)CC(=O)C=C(NCc2ccncc2)C1,27.3% (inactive)
9,CCn1c(CNC(=O)c2cc(OC)c(OC)c(OC)c2)cc2cc(C)ccc21,18.3% (inactive)
10,Cc1ccc(C(=O)NCC(=O)O)s1,14% (inactive)
11,CCCCC(c1nnnn1CS(=O)(=O)c1ccc(C)cc1)N1CCC(C(N)=O)CC1 (stereo not given),20% (inactive)
12,O=C(COc1ccccc1O)NC1CCCC1,7.91% (inactive)
13,CC(=O)c1nc2ccccc2n1Cc1ccccc1,4.16% (inactive)
14,Oc1ccccc1CN1CCN(C(c2ccccc2)c2ccccc2)CC1,19.1% (inactive)
15,COc1ccc(C(=O)CSc2nnc(NC(=O)C3CC(=O)N(c4cccc(OC)c4)C3)s2)cc1 (stereo not given),-12.2% (inactive)
16,O=C1c2ccccc2C(=O)C1c1ccccc1F,-3.2% (inactive)
17,CCc1ccc2nc(N(CCCN(C)C)C(=O)c3ccc4c(c3)OCCO4)sc2c1,39.7% (inactive)
18,Cc1ccc(-c2nnc(-c3ccc(NC(=O)c4cccs4)cc3)o2)cc1,93.9% (active)
19,CCCC(=O)Nc1ccc(C(=O)N/N=C/c2ccc[nH]2)cc1,70.3% (active)
20,Cc1ccc(Cl)c(NC(=O)CN(C)CC(=O)Nc2ccc(F)c(F)c2F)c1Cl,-0.971% (inactive)
21,Oc1c(CN2CCN(c3ccc(F)cc3)CC2)cc(Cl)c2cccnc12,65% (active)
22,CC1(C)Cc2nc3sc4c(SCC(=O)NC(c5ccccc5)c5ccccc5)ncnc4c3cc2CO1,71.8% (active)

row,Structure (SMILES),inhibition
1,O=C1CCC[C@@H]2CC(N3CCCCC3)C[C@@H]3CCN1[C@H]23 (stereo not given in full),-0.366% (inactive)
2,COc1ccc(-c2c(-c3ccc(OC)cc3O)nc(C)nc2C(F)(F)F)cc1,8.07% (inactive)
3,OCCNCc1cccc(OCc2ccccc2Cl)c1,20.6% (inactive)
4,O=C(NCc1ccccc1)c1ccc(S(=O)(=O)Nc2cccc(C(F)(F)F)c2)cc1,25.2% (inactive)
5,COc1ccc2sc(-c3ccccc3OC)c(-c3ccc(OCCN4CCCC4)cc3)c2c1,73.2% (active)
6,COc1cc(/C=N/NC(=O)c2ccoc2C)ccc1OCCN1CCCCC1,7.93% (inactive)
7,COC(=O)N(NC(=O)C(O)(C(C)C)C(C)C)c1ccccc1,-17.3% (inactive)
8,Cc1cccc(NC(=O)c2nc(S(=O)(=O)Cc3ccccc3)ncc2Cl)c1,97.5% (active)
9,CN(C(=O)CSc1nncc2ccccc12)C1CCCCC1,-30.3% (inactive)
10,CCCCC(=O)Nc1ccc(C(=O)Nc2cc(C(F)(F)F)ccc2Cl)cc1,21.2% (inactive)
11,COc1ccc(C(C(=O)NC2CCCC2)N(CCCO)C(=O)Cn2nnc(-c3ccc(C)o3)n2)cc1 (stereo not given),-6.39% (inactive)
12,Cc1c(NS(=O)(=O)c2cc(C(=O)NCCc3ccc(F)cc3)cc(Cl)c2Cl)c(=O)n(-c2ccccc2)n1C,1.11% (inactive)
13,CCOC(=O)Cn1c(-c2cccnc2Cl)nc2ccccc21,-0.413% (inactive)
14,O=C1OCCN1C(=O)[C@H]1[C@H](c2ccc(Cl)cc2)C(c2cccc(Cl)c2)=NN1c1ccc(Br)cc1,43% (inactive)
15,CCCCN1CCNC1=S,27% (inactive)
16,Cc1ccc(CS(=O)(=O)c2ncc(Cl)c(C(=O)Nc3nnc(C)s3)n2)cc1,99.7% (active)
17,Cc1ccc(S(=O)(=O)CC(=O)Nc2nnc(C)s2)cc1,7.87% (inactive)
18,CN(C)CCn1c2c(c(SCC(=O)Nc3ccccc3C(F)(F)F)nc1=O)CCCC2,18.8% (inactive)
19,COc1ccc(CN2CN(C3CCCC3)CSC2=S)cc1,34.2% (inactive)
20,CN(C)c1ccc(/C=C/C(=O)c2ccc(C(C)(C)C)cc2)cc1[N+](=O)[O-],30.9% (inactive)
21,COc1ccc(C(C#N)N2N=C(C)CC2(C)C)cc1 (stereo not given),-22.4% (inactive)
22,CC(C)c1cc(C(=O)N/N=C/C(Br)=C/c2ccccc2)n[nH]1,66.1% (active)

row,Structure (SMILES),inhibition
1,CCOC(=O)CNc1nc2ccccc2n2c(C)nnc12,1.6% (inactive)
2,Cc1ccc(Nc2nc(N3CCOCC3)nc(N3CCOCC3)n2)cc1Cl,48.2% (inactive)
3,O=C1c2ccccc2[C@@H]2C[C@@H](O)[C@H](Nc3ccccc3Cl)CCN12,22.5% (inactive)
4,Cc1cccc(C(=O)Nc2ccc(C(=O)N/N=C/c3cccc(C)n3)cc2)c1,8.86% (inactive)
5,CC(C)CCN1C(=O)c2ccc(C(=O)Nc3cccc(S(N)(=O)=O)c3)cc2C1=O,7.02% (inactive)
6,CCN1CCN(c2ccc(S(=O)(=O)N3CCCCC3)cc2NC(=O)Cc2c(Cl)cccc2Cl)CC1,65.1% (active)
7,CN(c1ccc(OCC(=O)NC2=NCCS2)cc1)S(=O)(=O)c1ccc(F)cc1,-19.2% (inactive)
8,Nc1ccc(C(=O)Nc2ccccc2N)cc1,54.8% (active)
9,CC(OC(=O)CNC(=O)c1ccc(Cl)c([N+](=O)[O-])c1)C(=O)NCc1ccco1 (stereo not given),27.3% (inactive)
10,Cc1ccc(-c2cc(=O)[nH]c(NCc3ccccc3)n2)cc1,-3.28% (inactive)
11,NC(=O)CCC(NS(=O)(=O)c1ccc(Cl)cc1)C(=O)NCc1ccccc1Cl (stereo not given),20.8% (inactive)
12,Cc1ccc(CNC(=O)Cn2cnc3c(NCc4ccccc4)ncnc32)o1,28.2% (inactive)
13,CCOC(=O)C1CCN(C(=O)c2ccccc2N(C)S(=O)(=O)c2ccccc2)CC1,-12.4% (inactive)
14,CCc1nn(-c2cc(Oc3cccc4ccccc34)nc(-c3ccccc3)n2)c(N)c1C#N,86.8% (active)
15,CCc1ccc(NC(=O)C(C)OC(=O)/C=C/c2cccc([N+](=O)[O-])c2)cc1 (stereo not given),-11% (inactive)
16,CCC(C)NC(=O)c1nn(C)c(=O)c2ccccc12 (stereo not given),0.304% (inactive)
17,COCCNC(=O)c1ccc(S(=O)(=O)c2ccc(Cl)cc2)c(NC(C)=O)c1,14.7% (inactive)
18,Cc1ccc(NC(=O)CC2C(=O)N(Cc3ccccc3)C(=S)N2NC(=O)c2cccc(F)c2)c(C)c1 (stereo not given),6.53% (inactive)
19,CCC(C)Cn1c(O)cc2nn(-c3nc4ccccc4s3)c(=O)c-2c1C (stereo not given),39.4% (inactive)
20,O=C(CN1C(=O)c2cccc3cccc1c23)Nc1ccccc1,26.2% (inactive)
21,Cc1cccc(N2CCN(C(=O)c3cc4c(=O)[nH]c5ccccc5c4n3C)CC2)c1C,40.5% (inactive)
22,Cn1cc(S(=O)(=O)NC(c2ccccc2)c2ccccc2)c(=O)n(C)c1=O,7.36% (inactive)

row,Structure (SMILES),inhibition
1,CCc1noc(C)c1C(=O)Nc1nc2ccc(OC)cc2s1,0.6% (inactive)
2,Brc1ccc(C2CC(c3ccccc3)=Nc3ccccc3N2)cc1 (stereo not given),-130% (inactive)
3,COc1ccc(NC(=O)[C@H](NC(=O)[C@@H]2Cc3ccccc3CN2)c2ccccc2)cc1,-1.06% (inactive)
4,OC(CNC1CCCC1)COc1ccc(F)cc1 (stereo not given),7.59% (inactive)
5,O=C(CSc1nccn1-c1cccc(F)c1)NC1CCCC1,6.79% (inactive)
6,CCOC(=O)CSc1nncc2ccc(OC)c(OC)c12,0.893% (inactive)
7,Cc1cc2[nH]ncc2cc1NC(=S)NC(=O)c1ccccc1,35% (inactive)
8,CC(C)NC(=O)N1CCN(c2ccncc2S(=O)(=O)N2CCCCC2)CC1,14.5% (inactive)
9,COc1ccc(NC(=O)NN2CCN(C)CC2)c(OC)c1,0.742% (inactive)
10,OC(COc1ccc(Br)cc1)CN1CCCC1 (stereo not given),2.28% (inactive)
11,CC(=O)NNc1cc(=O)c2c(=O)n(C)c(=O)n(C)c2[nH]1,-7.44% (inactive)
12,Cc1cccc(C(=O)Nc2ccc(CC(=O)O)cc2)c1,-7.55% (inactive)
13,CC(C)(C)NS(=O)(=O)CC12CCC(CC1=O)C2(C)C (stereo not given),8.21% (inactive)
14,Cc1ccc2c(C)c(C(=O)N(C)CCC3CCCCO3)oc2c1C (stereo not given),27.9% (inactive)
15,Cc1cccc(N2C(=O)N3[C@H](c4ccc(F)cc4)[C@@H]4C(=O)N(C5CCCCC5)C(=O)[C@@H]4[C@]3(Cc3ccccc3)C2=O)c1,18.2% (inactive)
16,CN(C)Cc1c(C(=O)N/N=C/c2ccccc2OCc2ccc(F)cc2)nnn1-c1nonc1N,14.6% (inactive)
17,CC(=O)NC1CCN(CC(=O)Nc2nccs2)CC1,10.5% (inactive)
18,Cc1ccc(NC(=O)C2CC2)cc1S(=O)(=O)N1CCOCC1,-2.88% (inactive)
19,COc1ccc(/C=C/C(=O)Nc2ccc(C)cc2)cc1S(=O)(=O)N1CCOCC1,18.3% (inactive)
